# Experimental data from PubChem BioAssay AID1159580 (chemical genetic matrix, 2015).
# The campaign covered roughly 5,500 compounds. About 2,000 (36%) were called active. Not shown: some 18% with an inconclusive outcome. The list shows a part of the results. A number with no mark means an inactive call. Rule as the data show it: active = normalized growth mostly below about 0.91 (no sharp cut-off); inconclusive = no clear call, values can overlap the other calls; inactive = mostly above about 0.92.
# Assay: chemical genetic growth profiling, strain panel (AID 1159580);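 also: tested at 20 µM; growth read once vehicle control cultures reached saturation at 30 °C; 1 = growth at the plate median or of vehicle wells; lower values mean less growth of the strain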
# Conditions: growth OD
smiles,measurement,setting,value
C=Cc1c2[nH]c(c1C)C=c1[nH]c(c(C)c1C=C)=CC1N=C(C=c3[nH]c(c(C)c3CCC(=O)O)=C2)C(CCC(=O)O)=C1C (configuration not stated),normalized growth,"S. cerevisiae deletion strains, locus YJR075W, strain HOC1, hits give low values",0.947
same,normalized growth,"S. cerevisiae deletion strains, locus YKL009W, strain mrt4, hits give low values",0.791 (active)
same,normalized growth,"S. cerevisiae deletion strains, locus YKL068W, hits give low values",1.06
same,normalized growth,"S. cerevisiae deletion strains, locus YKL085W, strain MDH1 (second series), hits give low values",1.19 [resistant] (active)
same,normalized growth,"S. cerevisiae deletion strains, locus YKL085W, strain MDH1, hits give low values",1.19 [resistant] (active)
same,normalized growth,"S. cerevisiae deletion strains, locus YKL160W, strain elf1, hits give low values",0.963
same,normalized growth,"S. cerevisiae deletion strains, locus YKL190W, strain CNB1, hits give low values",0.99
same,normalized growth,"S. cerevisiae deletion strains, locus YKR001C, strain vps1, hits give low values",0.953
same,normalized growth,"S. cerevisiae deletion strains, locus YKR026C, strain gcn3, hits give low values",1.06
same,normalized growth,"S. cerevisiae deletion strains, locus YKR091W, strain srl3, hits give low values",1
same,normalized growth,"S. cerevisiae deletion strains, locus YLL001W, strain dnm1, hits give low values",1.02
same,normalized growth,"S. cerevisiae deletion strains, locus YLL026W, hits give low values",1.02
same,normalized growth,"S. cerevisiae deletion strains, locus YLL041C, strain sdh2, hits give low values",1.02
same,normalized growth,"S. cerevisiae deletion strains, locus YLR027C, strain aat2, hits give low values",1
same,normalized growth,"S. cerevisiae deletion strains, locus YLR039C, strain RIC1, hits give low values",0.996
same,normalized growth,"S. cerevisiae deletion strains, locus YLR058C, strain SHM2, hits give low values",0.976
same,normalized growth,"S. cerevisiae deletion strains, locus YLR102C, strain apc9, hits give low values",0.992
same,normalized growth,"S. cerevisiae deletion strains, locus YLR113W, strain HOG1, hits give low values",1.05
same,normalized growth,"S. cerevisiae deletion strains, locus YLR221C, strain rsa3, hits give low values",0.975
same,normalized growth,"S. cerevisiae deletion strains, locus YLR258W, strain gsy2, hits give low values",1.02
same,normalized growth,"S. cerevisiae deletion strains, locus YLR262C, strain YPT6 (second series), hits give low values",1.07
same,normalized growth,"S. cerevisiae deletion strains, locus YLR262C, strain YPT6, hits give low values",0.976
same,normalized growth,"S. cerevisiae deletion strains, locus YLR268W, strain sec22, hits give low values",1.06
same,normalized growth,"S. cerevisiae deletion strains, locus YLR320W, strain mms22, hits give low values",0.996
same,normalized growth,"S. cerevisiae deletion strains, locus YLR330W, strain CHS5, hits give low values",0.99
same,normalized growth,"S. cerevisiae deletion strains, locus YLR342W, strain FKS1 (second series), hits give low values",0.993
same,normalized growth,"S. cerevisiae deletion strains, locus YLR342W, strain FKS1, hits give low values",1.03
same,normalized growth,"S. cerevisiae deletion strains, locus YLR357W, strain rsc2, hits give low values",1.05
same,normalized growth,"S. cerevisiae deletion strains, locus YLR370C, strain arc18, hits give low values",0.999
same,normalized growth,"S. cerevisiae deletion strains, locus YLR371W, strain rom2, hits give low values",0.949
same,normalized growth,"S. cerevisiae deletion strains, locus YLR384C, strain iki3, hits give low values",1.04
same,normalized growth,"S. cerevisiae deletion strains, locus YLR418C, strain cdc73, hits give low values",0.885
same,normalized growth,"S. cerevisiae deletion strains, locus YML016C, strain PPZ1, hits give low values",0.979
same,normalized growth,"S. cerevisiae deletion strains, locus YML032C, strain rad52, hits give low values",1.01
same,normalized growth,"S. cerevisiae deletion strains, locus YML120C, strain ndi1, hits give low values",1.01
same,normalized growth,"S. cerevisiae deletion strains, locus YML124C, strain tub3, hits give low values",0.987
same,normalized growth,"S. cerevisiae deletion strains, locus YMR058W, strain fet3, hits give low values",0.912
same,normalized growth,"S. cerevisiae deletion strains, locus YMR078C, strain ctf18, hits give low values",0.993
same,normalized growth,"S. cerevisiae deletion strains, locus YMR125W, strain sto1, hits give low values",1.06
same,normalized growth,"S. cerevisiae deletion strains, locus YMR129W, hits give low values",1.06
same,normalized growth,"S. cerevisiae deletion strains, locus YMR205C, strain PFK2, hits give low values",1.02
same,normalized growth,"S. cerevisiae deletion strains, locus YMR223W, strain ubp8, hits give low values",0.972
same,normalized growth,"S. cerevisiae deletion strains, locus YMR231W, strain pep5, hits give low values",1.02
same,normalized growth,"S. cerevisiae deletion strains, locus YMR263W, strain SAP30, hits give low values",0.982
same,normalized growth,"S. cerevisiae deletion strains, locus YMR307W, strain GAS1, hits give low values",0.909
same,normalized growth,"S. cerevisiae deletion strains, locus YNL067W, strain RPL9B, hits give low values",1
same,normalized growth,"S. cerevisiae deletion strains, locus YNL071W, strain lat1, hits give low values",0.881 (active)
same,normalized growth,"S. cerevisiae deletion strains, locus YNL128W, strain TEP1, hits give low values",0.975
same,normalized growth,"S. cerevisiae deletion strains, locus YNL153C, strain GIM3, hits give low values",1
same,normalized growth,"S. cerevisiae deletion strains, locus YNL183C, strain NPR1, hits give low values",1.01
same,normalized growth,"S. cerevisiae deletion strains, locus YNL209W, strain ssb2, hits give low values",1.02
same,normalized growth,"S. cerevisiae deletion strains, locus YNL233W, strain BNI4, hits give low values",1.01
same,normalized growth,"S. cerevisiae deletion strains, locus YNL248C, strain rpa49, hits give low values",0.987
same,normalized growth,"S. cerevisiae deletion strains, locus YNL250W, strain rad50, hits give low values",1.02
same,normalized growth,"S. cerevisiae deletion strains, locus YNL271C, strain bni1, hits give low values",1.02
same,normalized growth,"S. cerevisiae deletion strains, locus YNL298W, strain CLA4, hits give low values",1
same,normalized growth,"S. cerevisiae deletion strains, locus YNL307C, strain MCK1, hits give low values",0.966
same,normalized growth,"S. cerevisiae deletion strains, locus YNL322C, strain KRE1 (second series), hits give low values",1.03
same,normalized growth,"S. cerevisiae deletion strains, locus YNL322C, strain KRE1, hits give low values",0.989
same,normalized growth,"S. cerevisiae deletion strains, locus YNR049C, strain mso1, hits give low values",1.01
same,normalized growth,"S. cerevisiae deletion strains, locus YNR052C, strain pop2, hits give low values",1
same,normalized growth,"S. cerevisiae deletion strains, locus YOL006C, strain TOP1, hits give low values",0.997
same,normalized growth,"S. cerevisiae deletion strains, locus YOL012C, strain htz1",0.933
same,normalized growth,"S. cerevisiae deletion strains, locus YOL147C, strain pex11, hits give low values",0.996
same,normalized growth,"S. cerevisiae deletion strains, locus YOR001W, strain rrp6, hits give low values",1.03
same,normalized growth,"S. cerevisiae deletion strains, locus YOR061W, strain CKA2, hits give low values",0.98
same,normalized growth,"S. cerevisiae deletion strains, locus YOR069W, strain VPS5, hits give low values",0.95
same,normalized growth,"S. cerevisiae deletion strains, locus YOR070C, strain gyp1, hits give low values",0.98
same,normalized growth,"S. cerevisiae deletion strains, locus YOR080W, strain dia2, hits give low values",1.01
same,normalized growth,"S. cerevisiae deletion strains, locus YOR083W, strain WHI5, hits give low values",0.951
same,normalized growth,"S. cerevisiae deletion strains, locus YOR106W, strain vam3, hits give low values",0.951
same,normalized growth,"S. cerevisiae deletion strains, locus YOR136W, strain idh2, hits give low values",0.982
same,normalized growth,"S. cerevisiae deletion strains, locus YOR144C, strain elg1, hits give low values",0.996
same,normalized growth,"S. cerevisiae deletion strains, locus YOR184W, strain ser1, hits give low values",0.964
same,normalized growth,"S. cerevisiae deletion strains, locus YOR231W, strain MKK1, hits give low values",1.05
same,normalized growth,"S. cerevisiae deletion strains, locus YOR265W, strain rbl2, hits give low values",1.01
same,normalized growth,"S. cerevisiae deletion strains, locus YOR270C, strain vph1, hits give low values",0.874
same,normalized growth,"S. cerevisiae deletion strains, locus YOR290C, strain snf2, hits give low values",0.997
same,normalized growth,"S. cerevisiae deletion strains, locus YOR316C, strain cot1, hits give low values",0.99
same,normalized growth,"S. cerevisiae deletion strains, locus YPL051W, strain arl3, hits give low values",0.949
same,normalized growth,"S. cerevisiae deletion strains, locus YPL055C, strain LGE1, hits give low values",0.903
same,normalized growth,"S. cerevisiae deletion strains, locus YPL078C, strain atp4, hits give low values",0.984
same,normalized growth,"S. cerevisiae deletion strains, locus YPL106C, strain sse1, hits give low values",0.982
same,normalized growth,"S. cerevisiae deletion strains, locus YPL240C, strain hsp82, hits give low values",0.994
same,normalized growth,"S. cerevisiae deletion strains, locus YPL241C, strain CIN2, hits give low values",0.994
same,normalized growth,"S. cerevisiae deletion strains, locus YPL256C, strain CLN2, hits give low values",1.1
same,normalized growth,"S. cerevisiae deletion strains, locus YPR119W, strain clb2, hits give low values",0.994
same,normalized growth,"S. cerevisiae deletion strains, locus YPR141C, strain kar3, hits give low values",1.01
same,normalized growth,"S. cerevisiae deletion strains, locus YPR163C, strain tif3, hits give low values",1
same,normalized growth,"S. cerevisiae deletion strains, locus YPR167C, strain met16, hits give low values",1
same,normalized growth,"S. cerevisiae deletion strains, strain wtn01, hits give low values",0.996
same,normalized growth,"S. cerevisiae strains, strain wild type, hits give low values",0.972
